Laboratory results as given in PubChem BioAssay AID1159580 (chemical genetic matrix, 2015).
In all, about 5,500 compounds went through this assay and about 2,000 (36%) were called active. Not shown: some 18% with an inconclusive outcome. No stated cut-off is given here; in the data, active means normalized growth mostly below about 0.91 (no sharp cut-off); inconclusive means no clear call, values can overlap the other calls; inactive means mostly above about 0.92. Some of the results follow.

Test: chemical genetic growth profiling, strain panel (AID 1159580);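 further: tested at 20 µM; growth read once vehicle control cultures reached saturation at 30 °C; 1 = growth at the plate median or of vehicle wells; lower values mean less growth of the strain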
Conditions: S. cerevisiae deletion strains, growth OD

Measured: normalized growth

COc1ccc(-c2cc(=O)c3c(O)c(OC)c(OC)cc3o2)cc1O
active: locus YNL250W, strain rad50, active compounds read low 0.89
inactive: locus YBR021W, strain FUR4, active compounds read low 0.907 | locus YBR229C, strain ROT2, active compounds read low 1.01 | locus YCL029C, strain bik1, active compounds read low 0.937 | locus YDL035C, strain GPR1, active compounds read low 0.929 | locus YDL074C, strain BRE1, active compounds read low 0.878 | locus YDL101C, strain DUN1, active compounds read low 0.997 | locus YDL134C, strain PPH21, active compounds read low 1 | locus YDL185W, strain tfp1, active compounds read low 0.96 | locus YDL192W, strain arf1, active compounds read low 0.951 | locus YDR101C, strain arx1, active compounds read low 0.926 | locus YDR150W, strain NUM1, active compounds read low 0.997 | locus YDR162C, strain NBP2, active compounds read low 1 | locus YDR318W, strain mcm21, active compounds read low 0.99 | locus YDR388W, active compounds read low 0.99 | locus YDR502C, strain sam2, active compounds read low 0.953 | locus YEL061C, strain CIN8, active compounds read low 1 | locus YER110C, active compounds read low 0.974 | locus YER155C, strain BEM2, active compounds read low 1.01 | locus YER167W, strain BCK2, active compounds read low 0.979 | locus YGL078C, strain dbp3, active compounds read low 0.944 | locus YGL086W, strain mad1, active compounds read low 0.935 | locus YGL248W, strain PDE1, active compounds read low 0.993 | locus YGR078C, strain PAC10, active compounds read low 0.969 | locus YGR135W, strain pre9, active compounds read low 0.971 | locus YGR229C, strain SMI1, active compounds read low 0.893 | locus YGR252W, strain gcn5, active compounds read low 0.994 | locus YHR030C, strain SLT2, active compounds read low 0.998 | locus YHR079C, strain IRE1 (second series), active compounds read low 0.978 | locus YHR094C, strain hxt1, active compounds read low 0.995 | locus YHR129C, strain ARP1, active compounds read low 0.978 | locus YHR200W, strain rpn10, active compounds read low 0.985 | locus YIL066C, strain RNR3, active compounds read low 0.964 | locus YIL073C, strain SPO22, active compounds read low 0.873 | locus YIL125W, strain kgd1, active compounds read low 0.959 | locus YIR030C, strain dcg1, active compounds read low 0.993 | locus YJL095W, strain BCK1, active compounds read low 0.991 | locus YJL134W, strain LCB3, active compounds read low 0.998 | locus YJL168C, strain set2, active compounds read low 0.993 | locus YJL187C, strain SWE1 (second series), active compounds read low 0.952 | locus YJR043C, strain POL32, active compounds read low 0.954 | locus YJR075W, strain HOC1, active compounds read low 0.983 | locus YKL009W, strain mrt4, active compounds read low 0.943 | locus YKL068W, active compounds read low 0.969 | locus YKL085W, strain MDH1 (second series), active compounds read low 0.985 | locus YKL085W, strain MDH1, active compounds read low 0.985 | locus YKL190W, strain CNB1, active compounds read low 1.01 | locus YKR001C, strain vps1, active compounds read low 0.943 | locus YLR039C, strain RIC1, active compounds read low 0.96 | locus YLR058C, strain SHM2, active compounds read low 1 | locus YLR102C, strain apc9, active compounds read low 0.988 | locus YLR262C, strain YPT6, active compounds read low 0.989 | locus YLR268W, strain sec22, active compounds read low 0.902 | locus YLR330W, strain CHS5, active compounds read low 0.983 | locus YLR342W, strain FKS1 (second series), active compounds read low 0.944 | locus YLR371W, strain rom2, active compounds read low 0.985 | locus YLR418C, strain cdc73, active compounds read low 0.928 | locus YML016C, strain PPZ1, active compounds read low 1 | locus YML032C, strain rad52, active compounds read low 0.971 | locus YML124C, strain tub3, active compounds read low 0.998 | locus YMR078C, strain ctf18, active compounds read low 0.988 | locus YMR223W, strain ubp8, active compounds read low 0.99 | locus YMR263W, strain SAP30, active compounds read low 1.05 | locus YMR307W, strain GAS1, active compounds read low 0.998 | locus YNL067W, strain RPL9B, active compounds read low 0.965 | locus YNL153C, strain GIM3, active compounds read low 0.969 | locus YNL233W, strain BNI4, active compounds read low 0.928 | locus YNL271C, strain bni1, active compounds read low 0.993 | locus YNL298W, strain CLA4, active compounds read low 0.996 | locus YNL307C, strain MCK1, active compounds read low 0.975 | locus YNR052C, strain pop2, active compounds read low 0.973 | locus YOL012C, strain htz1 1.07 | locus YOL147C, strain pex11, active compounds read low 0.97 | locus YOR061W, strain CKA2, active compounds read low 0.98 | locus YOR069W, strain VPS5, active compounds read low 0.999 | locus YOR136W, strain idh2, active compounds read low 0.98 | locus YOR144C, strain elg1, active compounds read low 0.991 | locus YOR184W, strain ser1, active compounds read low 0.897 | locus YOR316C, strain cot1, active compounds read low 0.991 | locus YPL055C, strain LGE1, active compounds read low 0.941 | locus YPR119W, strain clb2, active compounds read low 0.995 | locus YPR141C, strain kar3, active compounds read low 1 | locus YPR163C, strain tif3, active compounds read low 0.992 | locus YPR167C, strain met16, active compounds read low 0.991 | strain wtn01, active compounds read low 0.92
